From PubChem BioAssay (NCATS) come the findings set out here.

Several values for one entry are separate records, joined by “and”; a condition that tells them apart may be missing. Equal values may be shown once. Records with an inconclusive call do not appear. Activity calls are given as the source filed them. Unless noted, calls follow the shape of the dose curve; as a rule, active = well fitted curve in the direction sought with a large enough effect; inconclusive = small, poorly fitted or top-dose-only effect, or another doubt; inactive = no such curve, though single readings can be large; an effect the other way counts as inactive or inconclusive.

In test [1] the target is Alpha-galactosidase A (Homo sapiens) (UniProt P06280). Briefly: Counterscreen for Glucocerebrosidase Inhibitors: qHTS Assay for Human alpha-Galactosidase at pH 4.5 (AID 992). Also: 0% is about no effect. Summed up:
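Concentration-response curves (0.7 nM to 77 uM final) were modeled with the Hill equation to give AC50. Reactions: 2 nM enzyme, 80 uM fluorogenic alpha-galactoside, pH 4.5 citric acid buffer, 20 min, room temperature.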
A general note: The purpose of a counterscreen is to sort out artefacts and off-target activity.

The target of test [2] is alpha-glucosidase (Oryza sativa, rice) (UniProt Q653V4). Briefly: Counterscreen for Glucocerebrosidase Inhibitors: qHTS Assay for Rice alpha-Glucosidase at pH 5.0 (AID 997).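 Also: 0% = full activity with enzyme and -100% = basal without enzyme.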 Summed up: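 Rice alpha-glucosidase (4 nM final) with 400 uM 4-methylumbelliferyl-alpha-D-glucopyranoside in citrate buffer pH 5.0, 20 min at room temperature, stopped at pH 10; fluorescence 365/440 nm, compounds 0.7 nM–77 uM, AC50 from Hill fits.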

A short description of test [3]: Cell Viability - LYMP2-010 (AID 981).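 Also: cells exposed to compound for 24 hours at 37 °C; % is scaled to controls: 0 for no effect and ±100 for the full control effect; nearly all actives have a fitted effect of over 55% in size.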 In short, it runs like this:
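Acute toxicity is scored as a concentration-dependent loss of cellular ATP in human lymphoblastoid cells after 24 hr compound exposure in complete medium. Tetraoctylammonium bromide is the positive control.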

A short description of test [4]: Cell Viability - LYMP2-012 (AID 982).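 Also: cellular ATP by luciferase luminescence where a drop means cytotoxicity; cells exposed to compound for one day before reading; 0% = DMSO only and full loss = 92 µM tetraoctylammonium bromide; nearly all actives have a fitted effect of over 55% in size.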
Test [5] can be described thus: Cell Viability - LYMP2-014 (AID 983).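 Also: cells exposed to compound for 24 h at 37 °C; plate controls were DMSO only for no effect and 92 µM tetraoctylammonium bromide for full effect; nearly all actives have a fitted effect of over 50% in size.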 In short, it runs like this: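 Decrease in intracellular ATP after 24 hr treatment at 37 C, measured by luciferase luminescence, indicated cytotoxicity. Concentration-response data were fitted with the standard Hill equation to give AC50.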
The nature of test [6]: Cell Viability - LYMP2-016 (AID 984).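 Also: cells exposed to compound for 24 hours at 37 °C; % is scaled to controls: 0 for no effect and ±100 for the full control effect; nearly all actives have a fitted effect of over 55% in size.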 Summed up:
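Human lymphoblastoid cells (LYMP2-016), 2500/well in complete medium, preincubated 5 hr at 37 C, then compound-treated 24 hr at 37 C. Intracellular ATP read by CellTiter-Glo luminescence after 30 min at room temperature; AC50 from Hill-equation concentration-response fits.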

A short description of test [7]: Cell Viability - LYMP2-018 (AID 985).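 Also: compound exposure lasted 24 hr at 37 °C; plate controls were DMSO only for no effect and tetraoctylammonium bromide at 92 µM for full effect; nearly all actives have a fitted effect of over 50% in size.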 In short, it runs like this:
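Acute cytotoxicity is scored as a concentration-dependent drop in intracellular ATP after 24 hr exposure of the lymphoblastoid line in complete culture medium, measured by luciferase luminescence. Potency is expressed as AC50 from Hill modelling.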

A short description of test [8]: Cell Viability - LYMP2-020 (AID 986).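 Also: cells exposed to compound for 24 h at 37 °C; plate controls were DMSO only for no effect and tetraoctylammonium bromide at 92 µM for full effect; nearly all actives have a fitted effect of over 55% in size.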 Summed up:
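Acute cytotoxicity in a human lymphoblastoid line is scored as a concentration-dependent fall in cellular ATP after 24 hr at 37 C in complete medium. The positive control is tetraoctylammonium bromide, and potency is given as Hill-fit AC50.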

Test [9] can be described thus: Cell Viability - LYMP2-022 (AID 987). Summed up: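 Acute toxicity in a human lymphoblastoid line is scored as decreased intracellular ATP after 24 hr compound treatment at 37 C. ATP is measured by CellTiter-Glo luminescence; curves are fitted with the Hill equation to give AC50.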
Test [10] is described as follows: Cell Viability - LYMP2-024 (AID 988).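 Also: plate controls were DMSO only for no effect and 92 µM tetraoctylammonium bromide for full effect; nearly all actives have a fitted effect of over 60% in size.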 In short, it runs like this: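 Acute toxicity is measured as concentration-dependent loss of intracellular ATP in a human lymphoblastoid line treated 24 hours at 37 C. Luciferase luminescence quantifies ATP; AC50 values come from standard Hill-equation modelling.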
Test [11] is described as follows: Cell Viability - LYMP2-026 (AID 989).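 Also: cells exposed to compound for 24 h at 37 °C; % is scaled to controls: 0 for no effect and ±100 for the full control effect; nearly all actives have a fitted effect of over 50% in size.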 In short, it runs like this:
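Concentration-dependent loss of intracellular ATP in human lymphoblastoid cells after 24 hr at 37 C, quantified by luciferase luminescence. AC50 derived from standard Hill equation.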

Test [12] is described as follows: Cell Viability - LYMP1-002 - Assay at 24 hr (AID 993). Also: % is scaled to controls: 0 for no effect and ±100 for the full control effect. Summed up: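 qHTS, LYMP1-002 lymphoblastoid, 24 h cpd, 37 C, CellTiter-Glo ATP luminescence; AC50 via Hill eq.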
Test [13] can be described thus: Cell Viability - LYMP1-002 - Assay at 40 hr (AID 994).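 Also: 0% = DMSO only and full inhibition = 92 µM tetraoctylammonium bromide; nearly all actives have a fitted effect of over 60% in size.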 Summed up:
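Viability in the human lymphoblastoid line was measured as intracellular ATP via CellTiter-Glo after 40 hr compound exposure. Tetraoctylammonium bromide served as positive control.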

Test [14] is described as follows: qHTS Assay for Lipid Storage Modulators (AID 1519; calls by dose curve; as to activity change, negative = inhibition: % is scaled to controls: 0 for no effect and ±100 for the full control effect). To be noted: Drosophila S3 cells, BODIPY lipid droplet/cell ratio, laser cytometry, cells loaded with oleic acid. Summed up:
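Cells seeded at 5,000 per well were treated with compounds over a concentration series and loaded with oleic acid (400 uM, as added). Lipid droplet fluorescence (488 nm excitation, 500-530 nm channel) was read by laser-scanning cytometry and normalized to 20 uM Triacsin C.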
(In qHTS, concentration-response curves come from the screen itself.)

Test [15] has as its target DNA repair nuclease/redox regulator APEX1 (Homo sapiens) (UniProt P27695). In words: qHTS Validation Assay for Inhibitors of the Human Apurinic/apyrimidinic Endonuclease 1 (APE1) (AID 1705;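 also: TAMRA fluorescence gain over two minutes as APE1 cuts a quenched THF abasic duplex; % is scaled to controls: 0 for no effect and ±100 for the full control effect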). In short, it runs like this:
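Human APE1 was preincubated with compound for 15 min at room temperature, then 50 nM (final) THF-abasic double-stranded DNA substrate bearing 5'-TAMRA and 3'-BHQ-2 was added. Incision-driven fluorescence rise (ex 525/em 598 nm) was read kinetically.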

A short description of test [16]: Counterscreen for APE1 Inhibitors: Fluorescent Dye Displacement Validation Assay (AID 1707).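 Also: plate controls were ThO with dsDNA and no compound for no effect and ThO without dsDNA for full effect.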 In short, it runs like this: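 Assay buffer: Tris-HCl pH7.5 with 50mM NaCl, 2 mM MgCl2, 0.01% Tween-20. Dye 250 nM, duplex 50 nM final. Readout: decrease in ThO endpoint fluorescence, 480 nm excitation, 540 nm emission.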
For test [17], the target named is Endonuclease 4 (Escherichia coli (strain K12)) (UniProt P0A6C1). In words: Counterscreen for APE1 Inhibitors: qHTS Validation Assay for Inhibitors of Endonuclease IV (AID 1708). Also: % is scaled to controls: 0 for no effect and ±100 for the full control effect. Summed up:
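2 nM enzyme was preincubated with compounds for 15 min at room temperature in 50 mM Tris-HCl pH 7.5, 50 mM NaCl, 2 mM MgCl2, 1 mM DTT, 0.01% Tween-20. 50 nM THF-abasic TAMRA/BHQ-2 duplex substrate started the reaction.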

Test [18] can be described thus: qHTS for differential inhibitors of proliferation of Plasmodium falciparum line 7G8 (AID 1815).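 Also: parasite growth measured after three days of incubation; plate controls were vehicle wells for no effect and reference inhibitor wells for full effect.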
Test [19] is described as follows: qHTS for differential inhibitors of proliferation of Plasmodium falciparum line GB4 (AID 1816).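 Also: parasite growth measured after 72 h incubation; 0% = vehicle DMSO and -100% = reference inhibitor.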
A short description of test [20]: qHTS for differential inhibitors of proliferation of Plasmodium falciparum line 3D7 (AID 1876).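 Also: parasite growth measured after three days of culture; 0% = vehicle wells and -100% = reference inhibitor wells.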
The mark [21] stands for this setting: measured here: cell count channel max response.
Setting [22] is: measured here: lipid channel max response.

Sequence of Alpha-galactosidase A (Homo sapiens) (P06280 whole entry, looked up): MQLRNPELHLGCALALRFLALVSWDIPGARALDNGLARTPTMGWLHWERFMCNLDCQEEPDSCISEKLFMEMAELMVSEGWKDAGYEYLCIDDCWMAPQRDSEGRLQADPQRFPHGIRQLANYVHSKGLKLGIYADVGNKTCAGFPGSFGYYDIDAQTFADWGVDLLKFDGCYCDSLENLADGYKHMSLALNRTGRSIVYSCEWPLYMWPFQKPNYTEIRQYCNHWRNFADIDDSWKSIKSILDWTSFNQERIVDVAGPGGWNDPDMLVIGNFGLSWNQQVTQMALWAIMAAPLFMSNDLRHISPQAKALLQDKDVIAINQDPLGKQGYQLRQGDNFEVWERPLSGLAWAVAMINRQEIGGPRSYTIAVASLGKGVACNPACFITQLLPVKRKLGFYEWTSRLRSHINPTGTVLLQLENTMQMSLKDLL
Sequence of DNA repair nuclease/redox regulator APEX1 (Homo sapiens) (P27695 whole entry, looked up): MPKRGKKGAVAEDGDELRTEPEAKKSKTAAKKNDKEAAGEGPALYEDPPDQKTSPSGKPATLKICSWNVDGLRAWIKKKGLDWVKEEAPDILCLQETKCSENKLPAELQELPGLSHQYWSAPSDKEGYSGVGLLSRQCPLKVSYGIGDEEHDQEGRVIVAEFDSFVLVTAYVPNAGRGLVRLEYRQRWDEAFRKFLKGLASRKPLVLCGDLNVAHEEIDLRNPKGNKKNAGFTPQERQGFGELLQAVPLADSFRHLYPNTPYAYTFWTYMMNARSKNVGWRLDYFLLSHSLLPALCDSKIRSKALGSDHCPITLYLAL

For the molecule `NC(=O)CC[C@@H](N)C(=O)O`, the molecule was called inactive in test [1] and in test [2].

Turning to `COc1ccc(O)cc1`, the outcome in test [3], in test [4], in test [5], in test [6], in test [7] and in test [8] was inactive. For the same molecule, the call in [9], in test [10], in [11], in test [12] and in [13] was inactive.

In the case of `CCN(CC)C(=O)c1cccc(C)c1`, the molecule was called inactive in test [3], in [4], in [5], in test [6], in test [7] and in [8]. Moreover, the molecule was called inactive in test [9], in test [10], in [11], in test [12] and in test [13]. Moreover, the activity change, negative = inhibition in test [14] (at 57.5 µM (top of the series)) is 7.23% (inactive). For the same molecule, the max response in [14] (setting [21]) amounted to 15.5%; in test [14] (setting [22]), 28.9%.

For `Nc1ccc(S(=O)(=O)c2ccc(N)cc2)cc1`, the molecule was called inactive in [3], in test [4], in test [5], in [6], in [7] and in test [8]. Also, the molecule was classed as inactive in test [9], in test [10], in test [11], in test [12] and in test [13]. For the same molecule, the activity change, negative = inhibition in test [14] (at 25.7 µM (top of the series)) was -0.694% (inactive). Moreover, the max response came out at 4.2% in test [14] (setting [21]) and 4.3% in test [14] (setting [22]).

`CCCCOC(=O)c1ccc(N)cc1`: the molecule was called inactive in [3], in [4], in test [5], in [6], in test [7] and in test [8]. For the same molecule, the call in test [9], in test [10], in test [11], in test [12] and in test [13] was inactive. For the same molecule, the activity change, negative = inhibition in [14] (at 25.7 µM (top of the series)) is 0.621% (inactive). Besides, the values for the max response in test [14] (setting [21]) and in test [14] (setting [22]) were -14.7% and -12.8%, respectively.

As to `CC1CC(OC(=O)c2ccccc2O)CC(C)(C)C1` (configuration not stated), the molecule was called inactive in [3], in test [4], in test [5], in test [6], in test [7] and in test [8]. Moreover, the call in test [9], in test [10], in test [11], in test [12] and in test [13] was inactive. Also, the activity change, negative = inhibition in [14] (at 57.5 µM (top of the series)) was 7.41% (inactive). For the same molecule, the max response in [14] (setting [21]) was found to be 1.44%; in [14] (setting [22]), 9.79%.

For the molecule `CCCC(O)C(CC)CO` (configuration not stated), the molecule was called inactive in test [3], in [4], in test [5], in test [6], in test [7] and in [8]. For the same molecule, the outcome in test [9], in [10], in test [11], in test [12] and in test [13] was inactive.

As for `CC(=O)Nc1ccccc1`, the call in test [3], in test [4], in [5], in test [6], in [7] and in [8] was inactive. Besides, the result in [9], in [10], in test [11], in test [12] and in test [13] was inactive. Also, the activity change, negative = inhibition in test [14] (at 57.5 µM (top of the series)) was 8.44% (inactive). Further, the max response in test [14] (setting [21]) worked out at 6.17%; in [14] (setting [22]) it was 17.6%.

On to `CN1C(C)(C)CCCC1(C)C`, for which the molecule was called inactive in [1], in [2], in test [15], in [16], in [17] and in test [18]. Besides, the outcome in test [19] and in test [20] was inactive. For the same molecule, the activity change, negative = inhibition is 0.627% (inactive) in test [14] (at 25.7 µM (top of the series)) and 10.8% (inactive) in test [14] (at 57.5 µM (top of the series)). Also, the max response in test [14] (setting [21]) is 4.18% and 13.7%; in test [14] (setting [22]), 5.5% and 25.7%.

Turning to `O=C1C(c2[nH]c3ccccc3c2O)=Nc2ccccc21`, the call in test [3], in test [4], in [5], in [6], in [7] and in test [8] was inactive. The molecule was called inactive in test [9], in test [10], in test [11], in [12] and in test [13].
